Here are results for 108 molecules from PubChem BioAssay AID687030 (Broad Institute, 2013).

Screen size: about 1,400 compounds; about 10 (0.7%) were called active. No rule for the calls is given here. Only a sample is shown. Entries with a potency or affinity are not part of this list.

A short description of the assay: BHK-21 cell toxicity, dose response, cytotoxicity control, plate reader, cherry-pick samples (AID 687030).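 Also: cells were exposed to compound for three days before reading.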 To be noted: BHK-21 cells; series mostly up to 19.5 µM.
`Cc1ccc(N(C)C(=O)N2CCN(S(=O)(=O)c3ccc(C)cc3)CC2)cc1`: the outcome was inactive. Next, `CCOC(=O)c1[nH]c2ccccc2c1NC(=O)c1ccc2c(c1)OCO2`: “inactive”; `Cc1cccc(N(C(=O)Cn2nnc3ccccc32)C(C(=O)NC(C)(C)C)c2ccsc2)c1` (stereo not drawn): “inactive”. Regarding `O=C(CNC(=O)N1CC(=O)Nc2ccccc21)NCc1ccc(F)cc1`, the outcome was inactive. As to `Cc1noc(C)c1S(=O)(=O)N(C)C[C@H]1OCCCC[C@@H](C)Oc2ccc(NC(=O)Nc3ccc4c(c3)OCO4)cc2C(=O)N([C@@H](C)CO)C[C@H]1C`, the molecule was classed as inactive. Next, `CCOC(=O)c1[nH]c(C)c(C(=O)OCC(=O)N2CC(=O)Nc3ccccc32)c1C`: “inactive”; `CC1CCCCN1CCCNC(=O)c1ccc2nc(N3CCCCC3)sc2c1` (stereo not drawn): “inactive”; `CCOC(=O)c1sc(NC(=O)c2ccncc2)c(C#N)c1C`: “inactive”.

With `CC(C)C(=O)Nc1nnc(S(=O)(=O)N2CCc3ccccc32)s1`, the molecule was called inactive.

On to `Fc1ccc(CCN2CCN=C2Nc2ccccc2)cc1`, for which the molecule was classed as inactive.

Take `CCC(C)[C@H]1COCCS(=O)(=O)N1Cc1ccc(Br)cc1` (stereo partly drawn): the molecule was classed as inactive. The value for `O=C(N[C@@H]1C=C[C@H](CC(=O)N2CCc3ccccc3C2)O[C@@H]1CO)C1CCC1` was “inactive”; that for `COc1cc2cc(CCCOC(=O)CCC(=O)O)oc(=O)c2cc1OC` was “inactive”. Next, `CC1Cc2ccccc2N1S(=O)(=O)c1cnc(Cl)c(Br)c1` (stereo not drawn): “inactive”.

Regarding `O=C(O)c1cccc(-c2csc(C(O)c3ccc(F)c(F)c3)n2)c1` (stereo not drawn), the molecule was classed as inactive. Next, `O=C(O)c1ccccc1C(=O)NCc1c(Cl)cccc1Sc1ccc(Cl)cc1`: “inactive”; `COc1ccc(CCN2CC(C(=O)NCCc3cn[nH]c3)CCC2=O)cc1` (stereo not drawn): “inactive”. The value for `CNC(=O)C[C@H]1CC[C@@H]2[C@H](COc3ccc(NC(=O)c4ccc(F)c(F)c4)cc3C(=O)N2C)O1` was “inactive”. The value for `COc1cc2c(cc1OC)CN(C(=O)CCOc1ccccc1C)CC2` was “inactive”; that for `N#Cc1cccnc1N1CCN(C(=O)c2ccccc2)CC1` was “inactive”. On to `O=C(NCC[C@H]1CC[C@H](NS(=O)(=O)c2ccc(Oc3ccccc3)cc2)[C@@H](CO)O1)C1CC1`, for which the call was inactive. The value for `CCCCCc1c(-c2ccccc2OC)ncn1CCc1ccccc1OC` was “inactive”. Next, `O=C(Nc1cccc(S(=O)(=O)N2CCCCCC2)c1)c1ccc2ccccc2n1`: “inactive”; `Cc1ccc(C(=O)O/N=C(\N)c2ccccn2)cc1`: “inactive”; `CCc1nc2ccc(C(=O)N(CC)CCN(C)C)cn2c1N(C)C(=O)c1cccc(OC)c1`: “inactive”. `C[C@@H]1CN([C@@H](C)CO)C(=O)c2cc(NS(=O)(=O)c3ccc(Cl)cc3)ccc2O[C@@H](C)CCCCO[C@H]1CN(C)CC1CC1`: the call was inactive. The value for `O=C(c1cc(C2CC2)on1)N1CCCC(N2CCN(c3cccc(C(F)(F)F)c3)CC2)C1` (stereo not drawn) was “inactive”; that for `O=C(c1ccncc1)N1CCCC(N2CCN(c3cccc(C(F)(F)F)c3)CC2)C1` (stereo not drawn) was “inactive”; that for `O=S(=O)(NCc1c(Cl)cccc1Oc1ccccc1)c1ccccc1` was “inactive”.

On to `CCOc1ccc(C(=O)NCC(=O)N2CCCCCCC2)cc1`, for which the molecule was classed as inactive. With `O=C(O)C[C@H]1C=C[C@@H](NC(=O)CCN2CCCCC2)[C@@H](CO)O1`, the result was inactive. Next, `CC1CCOC(c2coc3ccccc3c2=O)O1` (stereo not drawn): “inactive”; `COc1ccc(Br)cc1[C@H]1[C@H]2C=CC[C@@H](C)[C@@H]2C(=O)N1Cc1ccccc1`: “inactive”. Next, `O=C(Nc1cccc(-n2cnnn2)c1)C1CCCN(C(=O)Cc2cccc(Cl)c2)C1` (stereo not drawn): “inactive”; `CC(C)CN(C(=O)c1cc(Cl)nc2ccccc12)c1c(N)n(Cc2ccccc2)c(=O)[nH]c1=O`: “inactive”; `O=C(O)[C@H]1[C@H](CO)[C@H]2Cn3c(ccc(/C=C/c4ccccc4)c3=O)[C@H]2N1C(=O)c1cnccn1`: “inactive”. The value for `CN(CC(=O)Nc1ccc(F)cc1)C(=O)COC(=O)c1nc(Cl)ccc1Cl` was “inactive”.

As for `CC(C)(C)OC(=O)CNC(=O)c1[nH]cnc1C(=O)N[C@@H](Cc1ccccc1)C(=O)OC(C)(C)C`, the molecule was called inactive.

With `CCOc1ncccc1C(=O)NNC(=O)c1cccc(S(=O)(=O)Nc2ccccc2OC)c1`, the result was inactive. The value for `COc1cccc(N2CCN(C(=O)c3cccc(NC4=NC5CS(=O)(=O)CC5S4)c3)CC2)c1` (stereo not drawn) was “inactive”. The value for `CC(=O)Nc1cccc2ncccc12` was “inactive”; that for `COc1cc(NC(C)=O)c2ncccc2c1Br` was “inactive”. Consider `OC(COC(c1ccc(F)cc1)c1ccc(F)cc1)CN1CCCC1` (stereo not drawn), for which the molecule was called inactive. As to `Cc1ccc(C(=O)Nc2ccc(CN3CCCCC3)cc2)c(C)c1`, the molecule was classed as inactive.

For the molecule `CN1CCC2CC1c1cc(-c3ccc(C(F)(F)F)cc3)ccc12` (stereo not drawn), the molecule was called inactive. As to `O=C(C[C@@H]1CC[C@H]2[C@@H](COC[C@@H](O)CN2Cc2cccc(Cl)c2)O1)N1CCOCC1`, the molecule was called inactive.

On to `O=C(C[C@H]1CC[C@H]2[C@@H](COC[C@@H](O)CN2Cc2cccc(C(F)(F)F)c2)O1)NCc1ccc(F)cc1`, for which the result was inactive. Turning to `C[C@@H]1CCCCO[C@H](CN(C)S(=O)(=O)c2ccccc2)[C@@H](C)CN([C@@H](C)CO)C(=O)c2cc(NC(=O)CCCN(C)C)ccc2O1`, the outcome was inactive. Next, `COc1ccc(S(=O)(=O)N(C)C[C@@H]2Oc3ccc(NS(=O)(=O)c4ccccc4)cc3C(=O)N([C@H](C)CO)C[C@H]2C)cc1`: “inactive”; `CCNC(=O)C[C@H]1CC[C@H]2[C@@H](COC[C@@H](O)CN2Cc2ccc(Cl)c(Cl)c2)O1`: “inactive”; `CCNC(=O)C[C@H]1CC[C@H]2[C@@H](COC[C@H](O)CN2Cc2ccc(Cl)c(Cl)c2)O1`: “inactive”.

On to `CCC1CN(S(=O)(=O)c2ccc3c(c2)NC(=O)CC(=O)N3)c2cc(Cl)ccc2O1` (stereo not drawn), for which the call was inactive. Turning to `Cc1cc(OCC(=O)NC(Cc2c[nH]c3ccc(O)cc23)C(=O)O)c2c(C)c(C)c(=O)oc2c1` (stereo not drawn), the call was inactive. The value for `COc1cccc(CNC(=O)[C@@H]2CCCN2C(=O)[C@H]2CCCCN2C(=O)c2ccc(Cl)cc2)c1` was “inactive”; that for `CCCCn1c(N)c(N(CC)C(=O)c2cc(C)cc(C)c2)c(=O)[nH]c1=O` was “inactive”; that for `CC(C)CCC(O)(c1ccccc1)C(CN1CCOCC1)c1ccccc1` (stereo not drawn) was “inactive”. Next, `C[C@@H]1CCCCO[C@H](CN(C)S(=O)(=O)c2ccc(Cl)cc2)[C@H](C)CN([C@H](C)CO)C(=O)c2cc(N(C)C)ccc2O1`: “inactive”; `C=CCOc1ccccc1CN1CCC(Cc2ccccc2)CC1`: “inactive”. The value for `C[C@@H]1CCCCO[C@@H](CN(C)C(=O)c2ccccc2)[C@@H](C)CN([C@H](C)CO)C(=O)c2cc(NC(=O)CCC(F)(F)F)ccc2O1` was “inactive”; that for `CC1(C)CN(Cc2cccnc2)C(=O)[C@H]1CC(=O)Nc1ccc(Br)cc1` was “inactive”. For `Cc1cc(NC(=O)Cn2c(=O)oc3ccc(Cl)cc32)no1`, the molecule was classed as inactive.

As for `CC(C)(C)NC(=O)c1cccc(NC(=O)c2ccc3c(c2)C(=O)N(C(C)(C)C)C3=O)c1`, the result was inactive. The value for `COc1cc(OC)cc(C(=O)Nc2ccc3nc4n(c(=O)c3c2)CCCC4)c1` was “inactive”; that for `CN(Cc1ccc(Cl)c(Cl)c1)C(=O)C1CC(=O)N(c2ccc3c(c2)OCCO3)C1` (stereo not drawn) was “inactive”.

Consider `COc1ccc(CN2C(=O)CCC2(C)c2nnnn2Cc2ccccc2)cc1` (stereo not drawn), for which the call was inactive. Next, `Cc1cc(C)c(OCCCNC2CCCC2)c(Br)c1`: “inactive”. The value for `COc1cc(O)c(C(CC(=O)N2CCCC(C)C2)c2cc(OC)c(OC)c(OC)c2)c(OC)c1` (stereo not drawn) was “inactive”; that for `CN(C)c1ccc(CC(=O)N2CCCC(c3cc(C(=O)Nc4ccc(F)c(Cl)c4)no3)C2)cc1` (stereo not drawn) was “inactive”; that for `C/C=C/c1cnc2c(c1)C(=O)N([C@H](C)CO)C[C@H](C)[C@H](CN(C)S(=O)(=O)c1ccccc1)O2` was “inactive”. The value for `Cc1ccc(S(=O)(=O)N2CC[C@@H]3[C@H](CO)Nc4ccc(-c5ccccc5F)cc4[C@@H]32)cc1` was “inactive”. As for `COc1ccc(-c2ccc3c(c2)[C@H]2[C@H](CCN2C(=O)CN2CCOCC2)[C@@H](CO)N3)cc1`, the result was inactive. The value for `Cc1ccc(CNC(=O)[C@H](C)N2C(=O)N3CCc4c([nH]c5ccccc45)[C@@]3(C)C2=O)cc1` was “inactive”; that for `C/C(=N/NC(=O)CCC(=O)Nc1cccc(Cl)c1)c1ccc(C)cc1` was “inactive”. The value for `CC(C)(C)NC(=O)C(c1cccc2ccccc12)n1c(=O)c(-c2ccccc2)nc2ccccc21` (stereo not drawn) was “inactive”; that for `CCOc1ncccc1C(=O)OCC(=O)NCc1ccc(C(=O)OC)cc1` was “inactive”; that for `C[C@@H]1CCCCO[C@H](CN(C)C(=O)Nc2cccc3ccccc23)[C@@H](C)CN([C@@H](C)CO)C(=O)c2cc(NS(=O)(=O)c3cn(C)cn3)ccc2O1` was “inactive”. Next, `CCn1c(SCc2cccc(F)c2)nnc1-c1ccncc1`: “inactive”. Regarding `Cc1cccc(C)c1-n1nnnc1C1(C)CCC(=O)N1Cc1cccnc1` (stereo not drawn), the outcome was inactive. Next, `O=C(NCC1CCCCC1)[C@@H]1[C@@H](CO)[C@@H]2Cn3c(cccc3=O)[C@H]1N2CCc1ccccc1`: “inactive”; `C[C@H]1CCCCO[C@H](CN(C)C(=O)Nc2ccc(C(F)(F)F)cc2)[C@@H](C)CN([C@@H](C)CO)C(=O)c2cc(NC(=O)C3CCCCC3)ccc2O1`: “inactive”.

For `OC(c1ccccc1)C(NCc1ccccc1)c1ccccc1` (stereo not drawn), the molecule was classed as inactive. Next, `CCC(=O)Nc1ccc(NC(=O)c2oc3ccccc3c2C)cc1`: “inactive”. Next, `CC1(C)CC(NC(=O)COc2ccccc2Cl)CC(C)(C)N1`: “inactive”. Next, `O=C(NC1CCCC1)C(C1CC1)n1c(C2CCCC2)nc2ccccc21` (stereo not drawn): “inactive”; `CCOC(=O)c1ccc(S(=O)(=O)N2CCC(N3CCCCC3)CC2)cc1`: “inactive”. Turning to `CCc1ccc(NC(=O)N(CCCN2CCOCC2)Cc2cccs2)cc1`, the molecule was called inactive. Next, `COc1ccc(N(C(=O)c2cccnc2)S(=O)(=O)c2ccc(OC)c(OC)c2)cc1`: “inactive”; `CO[C@@H]1CN(C)C(=O)c2ccc(NC(C)=O)cc2OC[C@@H](C)N(S(C)(=O)=O)C[C@H]1C`: “inactive”; `CCc1ccc2cc(C)cc(C)c2n1`: “inactive”. The value for `COc1ccc(S(=O)(=O)Nc2ccc3c(c2)C(=O)N([C@@H](C)CO)C[C@@H](C)[C@H](CN(C)S(=O)(=O)c2ccc(Cl)cc2)O3)cc1` was “inactive”; that for `CCCn1c(-c2ccc[nH]c2=O)nc2cc(C)c(C)cc21` was “inactive”; that for `C[C@H]1CCCCO[C@@H](CN(C)C(=O)Nc2cccc3ccccc23)[C@@H](C)CN([C@@H](C)CO)C(=O)c2cc(NC(=O)Cc3ccccc3)ccc2O1` was “inactive”. On to `Cc1cccc(C(=O)N2CCC(=O)N([C@H](COCc3ccc(Cl)cc3)Cc3ccccc3)CC2)c1`, for which the result was inactive. Consider `Cc1c(C(=O)Nc2ccccc2F)sc2ncn(CC(=O)N3CCOCC3)c(=O)c12`, for which the call was inactive. The value for `Cc1nc2ccc(C(=O)NC(C)(C)C)cn2c1N(C)C(=O)CCc1ccccc1` was “inactive”; that for `O=C(Nc1ccc2ccccc2c1)C(C1CC1)n1c(=O)c(-c2cc3ccccc3[nH]2)nc2ccccc21` (stereo not drawn) was “inactive”. For `COc1ccc(CCC(C)NCc2ccc(F)cc2)cc1` (stereo not drawn), the result was inactive.

In the case of `CCCn1c(=N)n(CC(O)COc2ccc(C)cc2)c2ccccc21` (stereo not drawn), the outcome was inactive. Next, `CCN(C(=O)COC(=O)c1cc2c(s1)CCCCC2)C1CCS(=O)(=O)C1` (stereo not drawn): “inactive”; `Cc1cc(C)n2c(NC3CCCC3)c(-c3cccnc3)nc2n1`: “inactive”; `CCOC(=O)C1CCN(Cc2c(C(=O)N3CCOCC3)nc3c(C)cccn23)CC1`: “inactive”. Next, `CCCCC[C@H]1CN(CCc2ccccc2)C(=O)[C@@H]1CC(=O)NCc1ccc(OC)cc1`: “inactive”; `CO[C@H]1CN(C)C(=O)c2cc(NC(=O)c3ccccc3F)ccc2OC[C@H](C)N(CC2CCOCC2)C[C@H]1C`: “inactive”. The value for `CC(=O)N[C@@H]1CC[C@H](CCNC(=O)C2CCCC2)O[C@H]1CO` was “inactive”. Consider `CC(C)NC(=O)Nc1ccc2c(c1)C(=O)N([C@@H](C)CO)C[C@H](C)[C@H](CN(C)C(=O)Nc1ccc3c(c1)OCO3)O2`, for which the result was inactive. Next, `COc1ccc(NC(=O)Nc2cccc3c2O[C@H](CN(C)S(=O)(=O)c2ccccc2)[C@H](C)CN([C@@H](C)CO)C3=O)cc1`: “inactive”; `COc1ccc(S(=O)(=O)N2CCCC2C(=O)NCC(=O)Nc2cccc(Cl)c2C)cc1` (stereo not drawn): “inactive”; `O=C(NCc1ccncc1)c1cccc(NS(=O)(=O)c2ccc(F)c(F)c2)c1`: “inactive”.
